From PubChem BioAssay (Tox21) come the findings set out here.

Structures are written as SMILES. Results filed as inconclusive are left out. Entries that show only a call come without a potency. Values without a mark were called inactive. Activity calls are given as the source filed them. The call rests on the fitted dose curve; in most records, active means well fitted curve in the direction sought with a large enough effect in the repeat runs; inconclusive means weak or mixed curves; inactive means no such curve, though single readings can be large; an effect the other way counts as inactive or inconclusive.

The nature of one assay: A CellTox Green Cytotoxicity Assay to monitor cytotoxicity in HepG2 cells - 24 hour (AID 1224878). Further: nearly all actives have a fitted effect of over 45% in size. As to conditions: CellTox Green fluorescence; series mostly up to 76.8 µM. Summed up: (§1)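 HepG2, 600 cells/well premixed w/ CellTox Green; 5 h settle, 37 C/5% CO2; pintool cpd add (DMSO); 37 C, 40 h; fluorescence read at 0, 8, 16, 24, 32, 40 h.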
Regarding `Cc1cc(C)c(N=Nc2c(O)c(S(=O)(=O)O)cc3cc(S(=O)(=O)O)ccc23)cc1C`, the cytotoxicity was -2.84% [at 6.97 µM].
Regarding `COc1cc2c(cc1OC)-c1cc3ccc(OC)c(OC)c3c[n+]1CC2`, the compound was classed as inactive.
Consider `CC(C)CC(C)(N)C#N` (centres undefined), for which the outcome was inactive.
On the same count and under the same terms, then `NCCCC[C@H](N[C@@H](CCc1ccccc1)C(=O)O)C(=O)N1CCC[C@H]1C(=O)O`, with “inactive”.
Consider `CNCCO`, for which the result was inactive.
As for `CCCCS(=O)(=O)N[C@@H](Cc1ccc(OCCCCC2CCNCC2)cc1)C(=O)O`, the result was inactive.
Regarding `CCN[C@@H]1C[C@H](N)[C@@H](OC2OC(CN)=CCC2N)[C@H](O)[C@H]1O[C@H]1OC[C@](C)(O)[C@H](NC)[C@H]1O` (some centres undefined), the cytotoxicity is -2.12% [at 0.29 µM].
As to `O=S(=O)(O)c1cccc2c(S(=O)(=O)O)cccc12`, the call was inactive.
In the case of `COc1ccnc(CS(=O)c2nc3cc(OC(F)F)ccc3[nH]2)c1OC` (centres undefined), the outcome was inactive.
The same measure, in the same setting: for `C[N+]1(C)[C@@H]2CC(OC(=O)[C@H](CO)c3ccccc3)C[C@H]1[C@@H]1O[C@@H]12` (some centres undefined) the value was “inactive”.
In the case of `CC[N+](CC)(CC)CCOc1cccc(OCC[N+](CC)(CC)CC)c1OCC[N+](CC)(CC)CC`, the compound was classed as inactive.
As to `C=C(C)C(=O)OCCOCCOCCOCCOC(=O)C(=C)C`, the result was inactive.
With `CCCn1cc[n+](C)c1C`, the compound was classed as inactive.
With `O=C(O)c1cn(C2CC2)c2cc(N3CCNCC3)c(F)cc2c1=O`, the compound was classed as inactive.
Consider `NC(CCC(=O)O)C(=O)O` (centres undefined), for which the outcome was inactive.
Same read-out and setting: for `Nc1ccn([C@@H]2O[C@H](CO)[C@@H](O)C2(F)F)c(=O)n1` the value was “inactive”; for `COC(=O)C1=C(C)NC(C)=C(C(=O)OC(C)C)C1c1cccc2nonc12` (centres undefined), “inactive”; for `CCOC(=O)COc1cc(-n2ncc(C(F)(F)F)c(C)c2=O)c(F)cc1Cl`, “inactive”.
Same read-out and setting: then `COC(=O)Nc1ccc(Cl)c(Cl)c1`, with “inactive”; and `NC(=O)N1c2ccccc2CC(=O)c2ccccc21`, with “inactive”.
As to `CC(CC=O)CC(C)(C)C` (centres undefined), the outcome was inactive.

A short description of the next assay: A CellTox Green Cytotoxicity Assay to monitor cytotoxicity in HepG2 cells - 40 hour (AID 1224879). Further: nearly all actives have a fitted effect of over 40% in size. Further: potency means the concentration at half of the fitted maximal effect. Particulars: CellTox Green fluorescence; series mostly up to 76.8 µM. Summed up: as §1
For `Cc1cc(C)c(N=Nc2c(O)c(S(=O)(=O)O)cc3cc(S(=O)(=O)O)ccc23)cc1C`, the cytotoxicity increase is -2.22% [at 6.97 µM].
As to `COc1cc2c(cc1OC)-c1cc3ccc(OC)c(OC)c3c[n+]1CC2`, the Potency entry is “inactive”.
Regarding `CC(C)CC(C)(N)C#N` (centres undefined), the Potency result is “inactive”.
Take `CCCCS(=O)(=O)N[C@@H](Cc1ccc(OCCCCC2CCNCC2)cc1)C(=O)O`: the Potency entry is “inactive”.
Turning to `CCN[C@@H]1C[C@H](N)[C@@H](OC2OC(CN)=CCC2N)[C@H](O)[C@H]1O[C@H]1OC[C@](C)(O)[C@H](NC)[C@H]1O` (some centres undefined), the cytotoxicity increase was -8.46% [at 0.29 µM].
For `COc1ccnc(CS(=O)c2nc3cc(OC(F)F)ccc3[nH]2)c1OC` (centres undefined), the Potency result was “inactive”.
The same measure, in the same setting: then `C[N+]1(C)[C@@H]2CC(OC(=O)[C@H](CO)c3ccccc3)C[C@H]1[C@@H]1O[C@@H]12` (some centres undefined), with “inactive”; and `C1CCC2=NCCCN2CC1`, with “inactive”; and `C=C(C)C(=O)OCCOCCOCCOCCOC(=O)C(=C)C`, with “inactive”.
Still for that read-out and setting: for `O=C(O)c1cn(C2CC2)c2cc(N3CCNCC3)c(F)cc2c1=O` the value was “inactive”; for `NC(CCC(=O)O)C(=O)O` (centres undefined), “inactive”.
Regarding `Nc1ccn([C@@H]2O[C@H](CO)[C@@H](O)C2(F)F)c(=O)n1`, the Potency entry was “inactive”.
As for `CC(=O)O[C@@]12CO[C@@H]1C[C@H](O)[C@@]1(C)C(=O)[C@H](O)C3=C(C)[C@@H](OC(=O)[C@H](O)[C@@H](NC(=O)OC(C)(C)C)c4ccccc4)C[C@@](O)([C@@H](OC(=O)c4ccccc4)[C@H]21)C3(C)C`, the Potency was 6 nM (active).
Still for that read-out and setting: for `COC(=O)C1=C(C)NC(C)=C(C(=O)OC(C)C)C1c1cccc2nonc12` (centres undefined) the value was “inactive”; for `CCOC(=O)COc1cc(-n2ncc(C(F)(F)F)c(C)c2=O)c(F)cc1Cl`, “inactive”; for `COC(=O)Nc1ccc(Cl)c(Cl)c1`, “inactive”.
Consider `NC(=O)N1c2ccccc2CC(=O)c2ccccc21`, for which the Potency entry was “inactive”.
Still for that read-out and setting: then `CC(CC=O)CC(C)(C)C` (centres undefined), with “inactive”.

The nature of a further assay: qHTS RealTime-Glo MT Cell Viability Assay in HEK293 cells - 0 hour (AID 1224880). Further: nearly all actives have a fitted effect of over 45% in size. Further: potency means the concentration at half of the fitted maximal effect. On activity change, negative = cytotoxicity: top concentration of the series differs between compounds. Particulars: RealTime-Glo luminescence; series mostly up to 76.8 µM. Summed up: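 Luminescence readout at each listed time point; HEK293, 600 cells/well, RealTime-Glo MT reagent added with cells; compounds pinned (23 nL in DMSO) after 5 h at 37 C; continuous culture at 37 C.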
For orientation: Quantitative high-throughput screening tests each substance at several concentrations.
For `c1ccc(CCc2ccccc2)cc1`, the Potency result is “inactive”.
Same read-out and setting: for `COc1cc2c(cc1OC)-c1cc3ccc(OC)c(OC)c3c[n+]1CC2` the value was “inactive”; for `CC1OC1C1CCC2(C)OC2C1` (centres undefined), “inactive”.
For the compound `CC(C)CC(C)(N)C#N` (centres undefined), the Potency result was “inactive”.
For the compound `NCCCC[C@H](N[C@@H](CCc1ccccc1)C(=O)O)C(=O)N1CCC[C@H]1C(=O)O`, the Potency entry is “inactive”.
On to `CNCCO`, for which the Potency result is “inactive”.
Still for that read-out and setting: for `CCCCS(=O)(=O)N[C@@H](Cc1ccc(OCCCCC2CCNCC2)cc1)C(=O)O` the value was “inactive”; for `Cc1cccc(C)c1NC(=O)CC12CCCN1CCC2`, “inactive”.
On to `Cc1nc(C2CCCCC2)c(-c2ccc(S(N)(=O)=O)c(F)c2)o1`, for which the Potency result was “inactive”.
Take `CCN[C@@H]1C[C@H](N)[C@@H](OC2OC(CN)=CCC2N)[C@H](O)[C@H]1O[C@H]1OC[C@](C)(O)[C@H](NC)[C@H]1O` (some centres undefined): the activity change, negative = cytotoxicity is 1.44% [at 0.29 µM].
`O=S(=O)(O)c1cccc2c(S(=O)(=O)O)cccc12`: the Potency result was “inactive”.
Still for that read-out and setting: for `COc1ccnc(CS(=O)c2nc3cc(OC(F)F)ccc3[nH]2)c1OC` (centres undefined) the value was “inactive”; for `CC[N+](CC)(CC)CCOc1cccc(OCC[N+](CC)(CC)CC)c1OCC[N+](CC)(CC)CC`, “inactive”; for `C1CCC2=NCCCN2CC1`, “inactive”.
For `CCCCCCCCCC[N+](C)(C)[O-]`, the Potency entry is “inactive”.
For `CCOc1ccccc1OCC`, the Potency result is “inactive”.
Regarding `C=C(C)C(=O)OCCOCCOCCOCCOC(=O)C(=C)C`, the Potency result was “inactive”.
`C[N+](C)(CCOc1ccccc1)Cc1cccs1`: the Potency entry is “inactive”.
For `CCOC(=O)C1=NOC(c2ccccc2)(c2ccccc2)C1`, the Potency entry is “inactive”.
With `CCCn1cc[n+](C)c1C`, the Potency entry is “inactive”.
On to `O=C(O)c1cn(C2CC2)c2cc(N3CCNCC3)c(F)cc2c1=O`, for which the Potency result was “inactive”.
`NC(CCC(=O)O)C(=O)O` (centres undefined): the Potency result was “inactive”.
Regarding `CCN[C@H]1C[C@H](C)S(=O)(=O)c2sc(S(N)(=O)=O)cc21`, the Potency entry was “inactive”.
In the case of `Nc1ccn([C@@H]2O[C@H](CO)[C@@H](O)C2(F)F)c(=O)n1`, the Potency result is “inactive”.
Consider `O=C1CCCCCCCCCCCCCCO1`, for which the Potency entry is “inactive”.
On the same count and under the same terms, for `CC(=O)O[C@@]12CO[C@@H]1C[C@H](O)[C@@]1(C)C(=O)[C@H](O)C3=C(C)[C@@H](OC(=O)[C@H](O)[C@@H](NC(=O)OC(C)(C)C)c4ccccc4)C[C@@](O)([C@@H](OC(=O)c4ccccc4)[C@H]21)C3(C)C` the value was “inactive”; for `CC(=O)c1ccc2ccccc2c1`, “inactive”.
For `Cc1ccc(C(=O)c2ccc(CC(=O)O)n2C)cc1`, the Potency result was “inactive”.
Consider `COC(=O)C1=C(C)NC(C)=C(C(=O)OC(C)C)C1c1cccc2nonc12` (centres undefined), for which the Potency was 1690 nM (active).
Regarding `CCOC(=O)COc1cc(-n2ncc(C(F)(F)F)c(C)c2=O)c(F)cc1Cl`, the Potency entry was “inactive”.
Regarding `COC(=O)Nc1ccc(Cl)c(Cl)c1`, the Potency entry is “inactive”.
For `NC(=O)N1c2ccccc2CC(=O)c2ccccc21`, the Potency result is “inactive”.
In the case of `CC(CC=O)CC(C)(C)C` (centres undefined), the Potency entry was “inactive”.
For `CC1=C(C/C=C(\C)CCC[C@H](C)CCC[C@H](C)CCCC(C)C)C(=O)c2ccccc2C1=O`, the Potency result was “inactive”.
As for `Cc1c(N)c(=O)n(-c2ccccc2)n1C`, the Potency entry is “inactive”.
